Source: PubChem BioAssay (NCATS)
Inconclusive results are not listed. Activity calls are given as the source filed them. Unless noted, calls follow the shape of the full dose curve. Peptide text beside a SMILES is read from it. * marks the point of attachment. Cbz = O=C(OCc1ccccc1)*

Key:
[1] = biological target: Alpha-galactosidase (Coffea arabica) (UniProt Q42656); experiment: Counterscreen for Glucocerebrosidase Inhibitors: qHTS Assay for Coffee Bean alpha-Galactosidase at pH 4.5 (AID 957; active = well fitted curve in the direction sought with a large enough effect; an effect the other way counts as inactive or inconclusive)
In short: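 Fluorogenic read-out: 4-methylumbelliferone at Ex 365/Em 440 nm after NaOH/glycine stop (pH 10). Enzyme 2 nM, 4-MU-alpha-galactoside 80 uM, citrate buffer pH 4.5, 20 min RT; normalized to no-enzyme and enzyme controls.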

[2] = biological target: Alpha-galactosidase (Coffea arabica) (UniProt Q42656); experiment: Counterscreen for Glucocerebrosidase Inhibitors: qHTS Assay for Coffee Bean alpha-Galactosidase at pH 5.9 (AID 998; active = well fitted curve in the direction sought with a large enough effect; an effect the other way counts as inactive or inconclusive)
In short: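 Enzyme 2 nM + cpd (0.7 nM–77 uM titration) + 4-MU-alpha-Gal 80 uM, pH 5.9 citrate/Tween-20, RT 20 min, NaOH/glycine stop pH 10, fluor 365/440. Normalized to no-enzyme and full-activity controls; Hill-fit AC50.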

[3] = Inducers of the Endoplasmic Reticulum Stress Response (ERSR) in human glioma: Validation (AID 504836; active = well fitted curve in the direction sought with a large enough effect; an effect the other way counts as inactive or inconclusive)
In short: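 Stably transfected U87-MG glioma cells carrying a GRP78-based luciferase sensor; 16 h compound incubation. Luminescence end-point read 10 min after Bright-Glo addition at room temperature.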

[4] = qHTS for Inhibitors of the Functional Ribonucleoprotein Complex (vRNP) of Lassa (LASV) Arenavirus: LASV Primary Screen - GLuc reporter signal (AID 1347082; calls by dose curve; tested in HEK293 reporter line; also: nearly all actives have a fitted effect of over 60% in size; also: potency is read from the fitted curve at half-maximal effect)
[5] = qHTS for Inhibitors of the Functional Ribonucleoprotein Complex (vRNP) of Lassa (LASV) Arenavirus: Viability assay - alamar blue signal for LASV Primary Screen (AID 1347083; calls by dose curve; tested in HEK293 reporter line; also: nearly all actives have a fitted effect of over 80% in size; also: potency is read from the fitted curve at half-maximal effect)
[6] = qHTS for Inhibitors of the Functional Ribonucleoprotein Complex (vRNP) of Lymphocytic Choriomeningitis Arenaviruses (LCMV): Viability assay - alamar blue signal for LCMV Primary Screen (AID 1347085; calls by dose curve; tested in HEK293 reporter line; also: nearly all actives have a fitted effect of over 80% in size; also: potency is read from the fitted curve at half-maximal effect)
[7] = biological target: Nucleoprotein (Lymphocytic choriomeningitis virus (strain Armstrong)) (UniProt P09992); experiment: qHTS for Inhibitors of the Functional Ribonucleoprotein Complex (vRNP) of Lymphocytic Choriomeningitis Arenaviruses (LCMV): LCMV Primary Screen - GLuc reporter signal (AID 1347086); also: nearly all actives have a fitted effect of over 70% in size; also: potency is read from the fitted curve at half-maximal effect
[8] = Cytotoxicity counterscreen for inhibitors of SARS-CoV-2 cell entry (AID 1645845); also: nearly all actives have a fitted effect of over 50% in size; also: potency is read from the fitted curve at half-maximal effect
In short: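 Counterscreen run in the same HEK293-ACE2 line as the pseudotyped-particle entry assay, without particles. Viability after 48 h at 37 C was read as ATP luminescence, scaled between cell-containing and cell-free wells.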

[9] = Primary qHTS to identify inhibitors of SARS-CoV-2 cell entry (AID 1645846); conditions: activity change, negative = inhibition: at 57.1 µM (top of the series) unless noted; also: nearly all actives have a fitted effect of over 45% in size; also: potency is read from the fitted curve at half-maximal effect
In short: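 HEK293-ACE2 (Expi293F, stable hACE2), 1500 cells/well, o/n 37C; cpd 23 nL pin, 1 h; MLV-PP w/ SARS-CoV-2-S (Wuhan-Hu-1, Δ19 C-term); 48 h 37C; Bright-Glo luminescence; normalized vs S-PP and bald PP.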

[10] = Validation screen for inhibitors of Lassa infection (AID 463096)
[11] = biological target: M-phase phosphoprotein 8 (Homo sapiens) (UniProt Q99549); experiment: qHTS Validation Assay for Inhibitors for MPP8 Chromodomain Interactions with Methylated Histone Tails (AID 488949; active = well fitted curve in the direction sought with a large enough effect; an effect the other way counts as inactive or inconclusive;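 also: AlphaScreen signal from MPP8 chromodomain bound to biotinylated H3K9me3 peptide; top concentration of the series differs between compounds; nearly all actives have a fitted effect of over 55% in size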)
In short: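 AlphaScreen read-out: streptavidin donor and nickel chelate acceptor beads (final 10 ug/mL), 30 min in the dark at RT. Complex of 50 nM MPP8 and 50 nM b-H3(1-18)K9me3 peptide had been exposed to compounds for 30 min beforehand.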

[12] = qHTS assay for small molecule agonists of the antioxidant response element (ARE) signaling pathway (AID 651741; active = well fitted activation curve with a large enough effect in the signal ratio; the % refers to the signal ratio; also: potency is read from the fitted curve at half-maximal effect)
In short: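 HepG2 ARE-bla reporter cells, 2,000/well; 5 h settle at 37 C/5% CO2; compound pin transfer (23 nL, DMSO); 16 h at 37 C; LiveBLAzer B/G FRET substrate, 2 h RT; fluorescence intensity read.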

[13] = qHTS assay for small molecule agonists of the antioxidant response element (ARE) signaling pathway measured by Nrf2-dependant transcriptional activity - cell viability counter screen (AID 720653; active = well fitted curve in the direction sought with a large enough effect in the repeat runs; an effect the other way counts as inactive or inconclusive; also: potency is read from the fitted curve at half-maximal effect); conditions: ARE-bla HepG2 viability, CellTiter-Glo ATP luminescence, 16 h; max response: stronger effect = lower value
In short: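 ARE-bla HepG2 cells treated with compounds for 16 h at 37C; this counter screen measures viability as intracellular ATP by CellTiter-Glo luminescence after 30 min at room temperature.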

[14] = biological target: Cytochrome P450 3A4 (Homo sapiens) (UniProt P08684); experiment: qHTS Assay for Inhibitors and Substrates of Cytochrome P450 3A4 (AID 884; active = well fitted curve in the direction sought with a large enough effect; an effect the other way counts as inactive or inconclusive; also: potency is read from the fitted curve at half-maximal effect; nearly all actives have a fitted effect of over 50% in size)
In short: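 Luminescent readout of luciferin produced by CYP3A4 (20 nM) dealkylation of Luciferin-PPXE, 25 uM (its KM). NADPH-driven reaction ran 60 min at RT after 10 min compound preincubation; data scaled to 57 uM ketoconazole as 100% inhibition.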

[15] = biological target: Cytochrome P450 3A4 (Homo sapiens) (UniProt P08684); experiment: qHTS Assay for Activators of Cytochrome P450 3A4 (AID 885; active = well fitted curve in the direction sought with a large enough effect; an effect the other way counts as inactive or inconclusive; also: nearly all actives have a fitted effect of over 65% in size)
In short: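 Human CYP3A4 dealkylates Luciferin-PPXE to luciferin, which luciferase detection converts to light. Substrate was at its KM (25uM), buffer 200mM KPO4, reaction 60 min at RT.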

[16] = qHTS profiling of the MIPE4 collection as inhibitors of Plasmodium falciparum (DD2) proliferation (Rep 2) (AID 743346; call rule not given here); conditions: P. falciparum Dd2 in erythrocytes, SYBR Green DNA, 72 h; at 28.5 µM (top of the series) unless noted
In short: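 Parasite DNA was quantified by SYBR Green I fluorescence (ex 485, em 535 nm) after overnight lysis in saponin/Triton buffer at room temperature. Cultures at 0.3% parasitemia and 2.5% hematocrit were first exposed to compound for 72 h at 37 C; signals were normalised to artemisinin (0.29 uM) and vehicle wells.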

Sequence of Nucleoprotein (Lymphocytic choriomeningitis virus (strain Armstrong)) (P09992 whole entry, looked up): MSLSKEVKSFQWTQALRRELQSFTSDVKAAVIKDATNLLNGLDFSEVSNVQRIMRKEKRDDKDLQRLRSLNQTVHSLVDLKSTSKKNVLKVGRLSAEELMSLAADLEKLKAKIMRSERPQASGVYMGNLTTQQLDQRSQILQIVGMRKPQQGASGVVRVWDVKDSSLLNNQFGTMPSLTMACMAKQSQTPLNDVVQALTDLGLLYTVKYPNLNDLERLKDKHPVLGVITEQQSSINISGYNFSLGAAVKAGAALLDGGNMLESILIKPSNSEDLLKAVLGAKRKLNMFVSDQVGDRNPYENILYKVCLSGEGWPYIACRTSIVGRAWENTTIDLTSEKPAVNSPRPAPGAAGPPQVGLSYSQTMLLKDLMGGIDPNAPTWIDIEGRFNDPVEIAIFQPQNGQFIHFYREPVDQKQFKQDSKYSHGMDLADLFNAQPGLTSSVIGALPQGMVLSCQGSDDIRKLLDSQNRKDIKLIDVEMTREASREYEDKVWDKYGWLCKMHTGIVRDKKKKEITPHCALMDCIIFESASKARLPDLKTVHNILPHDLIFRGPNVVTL
Sequence of Cytochrome P450 3A4 (Homo sapiens) (P08684 whole entry, looked up): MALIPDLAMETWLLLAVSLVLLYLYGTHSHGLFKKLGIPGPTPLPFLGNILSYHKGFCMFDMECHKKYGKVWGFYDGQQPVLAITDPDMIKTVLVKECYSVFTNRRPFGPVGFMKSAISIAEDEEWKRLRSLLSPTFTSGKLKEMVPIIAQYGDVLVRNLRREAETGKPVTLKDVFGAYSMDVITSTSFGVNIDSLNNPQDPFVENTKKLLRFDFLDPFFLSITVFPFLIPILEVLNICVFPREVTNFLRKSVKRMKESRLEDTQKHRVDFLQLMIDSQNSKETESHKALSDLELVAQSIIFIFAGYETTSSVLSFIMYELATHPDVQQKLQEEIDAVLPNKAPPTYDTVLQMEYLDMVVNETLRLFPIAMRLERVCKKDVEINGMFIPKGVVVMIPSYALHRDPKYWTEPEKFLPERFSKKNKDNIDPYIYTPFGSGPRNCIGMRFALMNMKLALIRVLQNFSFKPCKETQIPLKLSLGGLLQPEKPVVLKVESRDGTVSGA
Sequence of Alpha-galactosidase (Coffea arabica) (Q42656 whole entry, looked up): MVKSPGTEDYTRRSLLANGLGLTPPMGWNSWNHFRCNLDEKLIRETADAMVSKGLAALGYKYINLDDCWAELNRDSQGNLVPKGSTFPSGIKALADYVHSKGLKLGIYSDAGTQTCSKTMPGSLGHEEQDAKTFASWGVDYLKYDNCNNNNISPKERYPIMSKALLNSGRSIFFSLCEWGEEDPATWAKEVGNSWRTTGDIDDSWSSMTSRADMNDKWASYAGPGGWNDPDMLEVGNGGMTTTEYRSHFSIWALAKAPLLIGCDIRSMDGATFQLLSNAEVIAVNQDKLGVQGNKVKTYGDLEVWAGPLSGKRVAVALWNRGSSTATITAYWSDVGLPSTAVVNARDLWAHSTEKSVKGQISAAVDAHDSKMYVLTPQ
Sequence of M-phase phosphoprotein 8 (Homo sapiens) (Q99549 whole entry, looked up): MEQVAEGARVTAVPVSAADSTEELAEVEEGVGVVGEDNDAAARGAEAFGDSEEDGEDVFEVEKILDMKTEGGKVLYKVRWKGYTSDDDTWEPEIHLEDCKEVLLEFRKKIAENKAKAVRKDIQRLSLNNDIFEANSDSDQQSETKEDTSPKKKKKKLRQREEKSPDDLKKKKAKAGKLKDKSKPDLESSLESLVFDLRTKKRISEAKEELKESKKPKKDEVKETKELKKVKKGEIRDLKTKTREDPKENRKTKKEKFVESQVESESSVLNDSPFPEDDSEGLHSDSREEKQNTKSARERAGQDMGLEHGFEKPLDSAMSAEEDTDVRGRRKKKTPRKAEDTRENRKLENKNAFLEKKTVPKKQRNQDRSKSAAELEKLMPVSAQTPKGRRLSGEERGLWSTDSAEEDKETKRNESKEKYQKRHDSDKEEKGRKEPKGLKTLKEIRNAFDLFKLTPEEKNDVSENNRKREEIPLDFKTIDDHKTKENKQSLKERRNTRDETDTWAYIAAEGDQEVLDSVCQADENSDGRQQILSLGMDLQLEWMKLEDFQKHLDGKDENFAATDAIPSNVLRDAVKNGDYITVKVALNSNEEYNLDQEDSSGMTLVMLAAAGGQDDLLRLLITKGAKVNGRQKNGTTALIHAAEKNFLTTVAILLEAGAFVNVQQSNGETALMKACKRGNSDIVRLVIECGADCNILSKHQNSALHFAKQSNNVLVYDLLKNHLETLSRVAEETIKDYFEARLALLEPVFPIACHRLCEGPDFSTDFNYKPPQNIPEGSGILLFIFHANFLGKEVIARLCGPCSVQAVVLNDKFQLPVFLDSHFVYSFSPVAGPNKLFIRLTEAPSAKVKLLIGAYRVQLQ

COc1cccc(-c2cc(=O)c3ccccc3o2)c1N
inactive: outcome [1] | outcome [2] | outcome [3] | Potency [4] | Potency [5] | Potency [6] | Potency [7] | Potency [8] | Potency [9]

NC(=O)c1ccc2[nH]ccc2c1
-19.6%: activity change, negative = inhibition [9]
inactive: outcome [3] | Potency [4] | Potency [5] | Potency [6] | Potency [7] | Potency [8]

CC(C)C[C@@H](C=O)NC(=O)[C@H](CC(C)C)NC(=O)[C@H](CC(C)C)NC(=O)OCc1ccccc1 (Cbz-Leu-Leu-Leu-aldehyde)
active: Potency [4] 1.93 µM | Potency [5] 4.32 µM | Potency [6] 5.44 µM | Potency [7] 3.43 µM | Potency [8] 1.12 µM
-96.8%: activity change, negative = inhibition [9]

Nc1nc(N)c2nc(CNc3ccc(C(=O)NC(CCC(=O)O)C(=O)O)cc3)cnc2n1 (stereo unspecified)
active: Potency [12] 77 nM | Potency [13] 12.6 nM
inactive: Potency [10] | Potency [11] | outcome [3] | Potency [4] | Potency [5] | Potency [6] | Potency [7] | Potency [8] | Potency [9]

C[C@H](CCC(=O)O)[C@H]1CCC2C3C[C@H](O)[C@@H]4C[C@H](O)CC[C@]4(C)C3CC[C@@]21C (stereo partly specified)
-10.6%: activity change, negative = inhibition [9]
inactive: Potency [4] | Potency [5] | Potency [6] | Potency [7] | Potency [8]

O=C1Nc2ccc(I)cc2/C1=C/c1cc(Br)c(O)c(Br)c1
-7.81%: activity change, negative = inhibition [9]
inactive: Potency [15] | outcome [1] | outcome [2] | Potency [10] | outcome [3] | Potency [4] | Potency [5] | Potency [6] | Potency [7] | Potency [8]
active: Potency [14] 5.01 µM

C=Cc1c(C)c2cc3nc(cc4[nH]c(cc5nc(cc1[nH]2)C(C)=C5CCC(=O)O)c(CCC(=O)OC)c4C)[C@@]1(C)C3=CC=C(C(=O)OC)[C@H]1C(=O)OC
active: Potency [4] 1.72 µM | Potency [5] 0.344 µM | Potency [6] 0.172 µM | Potency [7] 0.217 µM
inactive: Potency [8] | Potency [9]

O=C(NC[C@H](O)CO)c1ccncc1Nc1ccc(I)cc1F
inactive: Potency [4] | Potency [5] | Potency [6] | Potency [7] | Potency [8] | Potency [9]

CCCCCNC(=O)N1CCC(CN(Cc2ccc(Cl)cc2)Cc2ccc([N+](=O)[O-])s2)C1 (stereo unspecified)
-21.9%: activity change, negative = inhibition [9]
inactive: Potency [4] | Potency [5] | Potency [6] | Potency [7] | Potency [8]

CNC(=O)c1ccc2cc(C3(O)CCn4cncc43)ccc2c1 (stereo unspecified)
-19.9%: activity change, negative = inhibition [9]
inactive: Potency [4] | Potency [5] | Potency [6] | Potency [7] | Potency [8]

O=C1NC(=O)/C(=C/c2ccc(-c3ccc(F)cc3O)o2)S1
inactive: outcome [3] | Potency [4] | Potency [5] | Potency [6] | Potency [7] | Potency [8] | Potency [9]

Cc1coc2c1C(=O)C(=O)c1c-2ccc2c1CCCC2(C)C
inactive: Potency [4] | Potency [5] | Potency [6] | Potency [7] | Potency [8]
-20%: activity change, negative = inhibition [9]

CN1CC(=O)NC1=NC(=O)Nc1cccc(Cl)c1
-1.73%: activity change, negative = inhibition [9]
inactive: Potency [4] | Potency [5] | Potency [6] | Potency [7] | Potency [8]

OCc1ccc(-c2ccc(-c3ccc(CO)s3)o2)s1
inactive: Potency [4] | Potency [5] | Potency [6] | Potency [7] | Potency [8] | Potency [9]

C=C(C)[C@@H]1CC[C@]2(C(=O)O)CC[C@]3(C)[C@H](CC[C@@H]4[C@@]5(C)CC[C@H](O)C(C)(C)[C@@H]5CC[C@]43C)[C@@H]12
inactive: Potency [4] | Potency [5] | Potency [6] | Potency [7] | Potency [8] | Potency [9]
97%: parasite growth, % of control (lower = inhibition) [16]

CC1(C)CC(=O)c2c(C(F)(F)F)nn(-c3ccc(C(N)=O)c(NC4CCC(O)CC4)c3)c2C1 (stereo unspecified)
active: Potency [4] 1.09 µM | Potency [5] 0.611 µM | Potency [6] 0.769 µM | Potency [7] 0.273 µM
-89.6%: activity change, negative = inhibition [9]

O=C1c2ccccc2-[n+]2ccc3c([nH]c4ccccc43)c21
active: Potency [4] 4.85 µM | Potency [5] 4.32 µM | Potency [6] 6.11 µM | Potency [7] 3.06 µM | Potency [9] 1.26 µM

Nc1ncnc2c1c(-c1cnc3[nH]ccc3c1)nn2C1CCCC1
active: Potency [4] 6.85 µM | Potency [5] 1.72 µM | Potency [6] 2.17 µM | Potency [7] 6.11 µM | Potency [9] 10 µM

CSc1cccc(Nc2ncc3cc(-c4c(Cl)cccc4Cl)c(=O)n(C)c3n2)c1
inactive: Potency [4] | Potency [5] | Potency [6] | Potency [7]
-95.8%: activity change, negative = inhibition [9]

NCCCCNCCCN
inactive: outcome [1] | outcome [2] | Potency [10] | outcome [3] | Potency [4] | Potency [5] | Potency [6] | Potency [7] | Potency [8]

O=C(Nc1cccc(Nc2ncc(Br)c(NCCc3cnc[nH]3)n2)c1)N1CCCC1
-97.2%: activity change, negative = inhibition [9]
inactive: Potency [4] | Potency [7]
active: Potency [5] 21.7 µM | Potency [6] 27.3 µM

Oc1ccc(-c2nc(-c3ccc(F)cc3)c(-c3ccncc3)[nH]2)cc1
active: Potency [14] 1 µM
inactive: Potency [15] | outcome [1] | outcome [2] | outcome [3] | Potency [4] | Potency [5] | Potency [6] | Potency [7] | Potency [8]
